# Screens from PubChem.
# ELG1 repair inh – inhibitors of ELG1-dependent DNA repair in HEK293T cells; HEK293T ELG1-luciferase reporter, luminescence, 16 h; DNA damage induced by 5-fluorouridine; Potency, µM (series often up to 46.1 µM), usual class: inhibitors; hit rate 2.3% among 330,000; also: nearly all actives have a fitted effect of over 55% in size
#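 In this reporter screen, reduction of luminescence relative to DMSO vehicle indicated activity. Compounds and 5-fluorouridine were added together to 2,000 cells per well, incubated for 16 hr at 37 °C, then developed with ONE-Glo.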
# DT40 TDP1 CPT – growth inhibition of DT40 Tdp1-/-;hTDP1 cells with camptothecin (screen for TDP1 inhibitors) | chicken DT40 Tdp1-/-;hTDP1 cells + 20 nM CPT, ATP luminescence, 48 h | Potency, µM (titrated, usually from 46.2 µM), hits mostly inhibitors | hit rate 12% among 420,000; also: nearly all actives have a fitted effect of over 55% in size
#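 Cell growth measured by CellTiter-Glo luminescence after a minimum 48 h, 37 C compound exposure with 20 nM CPT in Tdp1-knockout DT40 cells stably expressing hTDP1, seeded 400/well; qHTS titration format.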
# HT1080NT lethal – kills 2HG-producing HT-1080-NT fibrosarcoma cells; HT-1080-NT fibrosarcoma viability, CellTiter-Glo ATP luminescence, 48 h; Potency, µM (highest dose often 46.1 µM), most hits filed as cytotoxic; hit rate 1.6% among 360,000; AID 686970;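 also: NT is the 2HG producing partner of a matched IDH1 knockdown line; nearly all actives have a fitted effect of over 55% in size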
#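 Viability by CellTiter-Glo luminescence after 48 h compound exposure at 37C of HT-1080-NT cells (750/well, RPMI, 5% FBS). % activity scaled between DMSO wells and medium-only wells, then curve-fitted and categorized by curve class.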
# TDP1 cell noCPT – qHTS for Inhibitors of human tyrosyl-DNA phosphodiesterase 1 (TDP1): qHTS in cells in absence of CPT | hit rate 15% among 420,000 | DT40 Tdp1-/- hTDP1 cells, no CPT, ATP luminescence, 48 h | AID 686978, 2013 | Potency, µM (titrated, usually from 46.2 µM), actives largely listed as inhibitors; also: nearly all actives have a fitted effect of over 55% in size
#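 Compound effects on proliferation are scored in DT40 Tdp1-/-;hTDP1 cells in the absence of CPT. ATP levels (CellTiter-Glo luminescence) are recorded after a ≥48 hr, 37 °C incubation.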
# IL-1B inflam inh – inflammasome signaling inhibition, IL-1 beta readout; THP-1 LPS/ATP IL-1B secretion, AlphaLISA, 16 h; active compounds read low; activity change, % at 57.5 µM; AID 743279; hit rate 4.7% among 360,000; in the data active = activity change below about -50%; inconclusive = mostly about -30% to -49%
#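 THP-1 cells pretreated 1 hr with compounds (up to 57.5 uM final), then stimulated with LPS (250 ng/mL final) plus ATP (1.25 mM final); secreted IL-1B measured by AlphaLISA after 16 hr, decreased signal indicating inhibition.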
# HT1080 IDH1KD tx – kills HT-1080 cells with IDH1 knockdown. AID 686971. HT-1080 IDH1 knockdown viability, ATP luminescence, 48 h. Potency, µM (top dose mostly 46.1 µM), usual class: cytotoxic. hit rate 2% among 360,000
#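 Assay cells: HT-1080 with IDH1 knockdown, 750 per well, RPMI/5% FBS. Exposure: 48 h at 37 °C following 2 h pre-incubation. Read: CellTiter-Glo luminescence; fitted concentration-response, curve class assigned.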
# Hits are given with their value; – = inactive; ? = inconclusive; · = not tested or not shown; [ ] = remark or other dose. Only some compounds are listed: those with a hit (about 19% of all), similar ones and a draw of the others. Unless noted, calls follow the shape of the dose curve; as a rule, active = well fitted curve in the direction sought with a large enough effect; inconclusive = small, poorly fitted or top-dose-only effect, or another doubt; inactive = no such curve, though single readings can be large; an effect the other way counts as inactive or inconclusive.
SMILES,ELG1 repair inh,DT40 TDP1 CPT,HT1080NT lethal,TDP1 cell noCPT,IL-1B inflam inh,HT1080 IDH1KD tx
S=C(c1ccc(-c2ccccc2Cl)o1)N1CCCCC1,?,?,–,16µM,–,–
COc1ccc(N2CCN(C(=O)CCCN3C(=O)c4cccc5cccc(c45)C3=O)CC2)cc1,10.3µM,?,–,16.4µM,–,–
CCCN(Cc1cc2ccccc2[nH]c1=O)C(=O)c1cccc([N+](=O)[O-])c1,–,–,–,?,–,–
COc1ccccc1OCC(=O)OC/C(O)=C(\C#N)c1nc2ccccc2[nH]1,?,?,–,?,–,–
CCN(CC)CCN(C(=O)c1ccc2c(c1)CCCC2)c1nc2cc(OC)c(OC)cc2s1,–,23µM,–,–,-82,–
Cc1ccc(F)cc1C(=O)N1CCOCC1c1cc(C(=O)Nc2ccccc2)no1 (stereo not given),·,?,–,?,–,–
CC(C)(C)OC(=O)N1Cc2ccccc2C[C@H]1C(=O)O,–,–,–,–,–,–
Cc1cc(Br)ccc1OCCn1ccnc1,–,–,–,–,–,–
Cc1ccc(C(=O)NCc2ccc(N3CCN(C(=O)OC(C)(C)C)CC3)cc2)cc1,–,–,–,?,–,–
COc1cc2c(cc1OC)C1=NC(=O)CN1C(SCc1ccc(C)cc1)=N2,?,6.5µM,–,2.6µM,–,–
CC(C)c1nc2ccc(C(=O)NCc3ccccc3Br)cc2o1,·,?,·,16µM,·,·
CCc1ccc(NS(=O)(=O)c2ccc3[nH]cc(C(=O)N(C)Cc4ccco4)c(=O)c3c2)cc1,–,?,–,14.6µM,–,–
O=C(N/N=C/c1ccccc1OCc1ccccc1Cl)c1cccnc1,–,?,?,23.1µM,–,–
Cc1ccc(S(=O)(=O)Oc2ccc3c(c2)O/C(=C\c2cccnc2)C3=O)cc1,–,?,–[9.24 µM],20.6µM,–,–
Cc1cc(F)ccc1S(=O)(=O)NCC(c1cccnc1)N1CCc2ccccc21 (stereo not given),?,?,–,16.4µM,–,–
COc1ccc2[nH]cc(CCNc3ccnc(-c4cccc(NS(C)(=O)=O)c4)n3)c2c1,·,?,·,10µM,·,·
CCCc1c(-c2cccc(Br)c2)ncn1Cc1cccc(-c2ccccc2)c1,·,16.4µM,?,20.6µM,–,?
CCn1c2ccccc2c2cc(NC(=O)c3ccc(Br)o3)ccc21,–,?,–,?,?,–
CCOC(=O)C1=C(C)N=c2sc(=Cc3cc(Cl)c(OCC(=O)O)c(OC)c3)c(=O)n2C1c1ccccc1Cl (stereo not given),·,?,?,21µM,–,–
OC[C@@H]1CN(Cc2ccc(Cl)cc2)C[C@H](n2cnc3c(NC4CCCC4)ncnc32)O1,·,20.6µM,–,?,–,–
CCN1CCN(C(c2cccc(OC)c2)c2c(O)cc(C)n(Cc3ccco3)c2=O)CC1 (stereo not given),·,–,·,–,·,·
COc1ccc(CNC(=O)c2ccc(Cn3c(=O)c4cccn4c4cccnc43)cc2)c(OC)c1,·,–,·,–,·,·
CC(=O)c1c(C)oc2ccc(NS(=O)(=O)c3ccc(C)cc3)cc12,?,?,–,8.2µM,–,–
S=C1NC[C@H](CC2CCCCC2)N1CCCCC1CCCCC1,–,16.4µM,–,?,–,–
CC(=O)N1N=C(c2ccc(C)cc2)OC1c1ccc(Br)cc1 (stereo not given),–,–,–,–,-69,–
Cc1noc(C)c1-c1nccc(N2CCN(C)CC2)n1,·,–,·,–,·,·
